# Data: ChEMBL document CHEMBL4513146, “CO-ADD screening of Karazin Kharkiv National University (Ukraine) compounds”
# Measured potencies and affinities stand elsewhere.
# Assays:
# Staphylococcus aureus = conditions: Concentration 32 ug.mL-1;; ASSAY_TEST Inhibition of Bacterial Growth; detection method Absorption (OD600); MEDIA CAMHB; plate type 384well; NBS; CORNING #3640; time 18 hr
# Escherichia coli = conditions: Concentration 32 ug.mL-1;; ASSAY_TEST Inhibition of Bacterial Growth; detection method Absorption (OD600); MEDIA CAMHB; plate type 384well; NBS; CORNING #3640; time 18 hr
Structure (SMILES),Inhibition (Staphylococcus aureus),Inhibition (Escherichia coli)
CCOc1ccc(-n2ccn3c(SCC(=O)NCc4cccc(OC)c4OC)nnc3c2=O)cc1,12.04%,-1.13%
Cc1cc2nn(CC(=O)Nc3ccccc3C)c(=O)n2c(Nc2ccc(F)c(C)c2)n1,4.45%,-4.23%
CCCN(C)c1nccn2c(=O)n(CC(=O)Nc3ccc(F)cc3)nc12,13.38%,-2.86%
Cc1cc(C)cc(NC(=O)Cn2nc3c4cc(-c5ccc(C)c(C)c5)nn4ccn3c2=O)c1,5.77%,-4.98%
Cc1cc(C)cc(Nc2nc(C)cc3nn(CC(=O)Nc4ccc(Cl)cc4)c(=O)n23)c1,-9.56%,0.58%
COc1ccccc1-n1ccn2c(SCC(=O)Nc3ccc(C)cc3Cl)nnc2c1=O,8.71%,-9.42%
Cc1ccc(-c2ccc3nn(Cc4ccc(F)cc4Cl)c(=O)n3n2)cc1C,8.63%,-0.58%
O=C(Cn1nc2c(SCc3ccccc3)nccn2c1=O)NC1CCCCC1,7.46%,-4.24%
Cc1cc2nn(CC(=O)Nc3ccc(F)cc3F)c(=O)n2c(Nc2ccc(C)c(F)c2)n1,8.31%,-0.48%
Cc1ccc(C)c(C(=O)CSc2nnc3c(=O)n(-c4ccc(F)c(F)c4)ccn23)c1,18.46%,1.4%
COc1cc(NC(=O)Cn2nc3c(SC4CCCCC4)nccn3c2=O)cc(OC)c1,0.44%,-4.73%
COC(=O)c1cccc(NC(=O)Cn2nc3c(N4CCC(C)CC4)nccn3c2=O)c1,-12.03%,-9.95%
Cc1ccc(NC(=O)CSc2nc3ccccc3n3c(C)nnc23)c(Br)c1,15.19%,-2.51%
COc1cc(OC)c(NC(=O)Cn2nc3ccc(Sc4cccc(F)c4)nn3c2=O)cc1Cl,4.57%,-1.59%
O=c1c2sccc2n2c(=O)n(Cc3cccc(Cl)c3)nc2n1CCc1ccccc1,10.13%,1.01%
Cc1nnc2c(SCC(=O)Nc3ccc4c(c3)OCCO4)nc3ccccc3n12,5.53%,3.38%
Cc1ccc(-c2cc3c4nnc(CCC(=O)N5CCN(c6ccccc6F)CC5)n4ccn3n2)cc1C,-1.08%,-5.39%
